Assay outcomes (PubChem BioAssay)
The full list was thinned out, with hits kept by preference.
KDM5B inhibitor = Primary screen for KDM5B Histone Demethylases FDH-coupled qHTS | Lysine-specific demethylase 5B (Homo sapiens), Q9UGL1 | KDM5B demethylase, FDH-coupled NADH fluorescence (FDH is formaldehyde dehydrogenase) | Potency, µM (highest dose often 57.7 µM), most hits filed as inhibitors | 2.6% of 220,000 active | AID 1347165, 2019; active = well fitted inhibition curve with a large enough effect; note: nearly all actives have a fitted effect of over 70% in size
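KDM5BΔAP (200 nM final) in 50 mM HEPES pH 7.5, 0.01% Tween-20 was preincubated 10 min at RT with compound over a concentration range. Substrate mix (H3K4me3 12.5 µM, α-KG 25 µM, Fe²⁺, ascorbate, NAD⁺, FDH) was added, and NADH fluorescence change over 30 min gave dose-response curves.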
Each line names hits and unclear results; the compound was inactive in the other large screens.

CCOc1ccc(-c2ccnc(NC[C@@H]3CCCO3)n2)cc1C(=O)O	KDM5B inhibitor 22µM
CCC1CN(C(=O)CCc2ncc(-c3ccc(Cl)cc3)o2)CCO1 (centres undefined)	none
O=C(NCc1coc(-c2cccs2)n1)c1ccc(Cl)cc1	none
CCCn1cnc2c1CN(S(=O)(=O)c1cccc(C(F)(F)F)c1)[C@H](C(=O)OC)C2	KDM5B inhibitor 32µM
Cc1ccc(NC(=O)Cn2c(=O)cc(C(=O)N3CCCC3)c3ccccc32)cc1F	none
Cn1nc(C(=O)N2CCOCC2)cc1C(=O)Nc1ccc(Cl)cc1Cl	none
COc1ccc(OC)c(CNC(=O)CN(C(=O)C2=C(C)OCCS2)c2ccc(Cl)cc2)c1	none
O=C(/C=C/c1cccc(O)c1)c1cccs1	none
CN(C)c1cccc(-c2nc(N3CCOCC3)cc3c2CN(Cc2cnn(C)c2)C3=O)c1	none
O=C(Cn1ccn2nc(-c3ccccc3)c(CO)c2c1=O)Nc1ccccc1C(F)(F)F	KDM5B inhibitor 20µM
Cc1ccc(C(=O)N2C(C(=O)N3CCCC3)COC23CCN(C(=O)c2ccc(F)cc2)CC3)cc1 (centres undefined)	none
CCOc1cccc(-c2noc(-c3nnn4c3COC(c3ccc(Cl)cc3)C4)n2)c1 (centres undefined)	KDM5B inhibitor 22µM
CCCn1c(NCCN(CC)CC)nc2c1c(=O)[nH]c(=O)n2C	none
O=C(CN1C(=O)NC2(CCS(=O)(=O)CC2)C1=O)Nc1ccc(Cl)cc1F	none
Cc1ccccc1CSc1nnc(C2CCN(C(=O)OC(C)(C)C)CC2)o1	none
Cc1noc(-c2nc(Cc3cccc(F)c3)no2)n1	none
Cc1ccc(S(=O)(=O)N2C[C@@H](F)C[C@H]2C(=O)N2CCCCC2)c(C)c1	none
COc1cc(/C=C(/C#N)C(=O)c2c[nH]c3cccc(C)c23)cc(OC)c1	none
C/C(=N\O)c1ccc(-n2cccc2)cc1	none
COc1ccccc1NC(=O)Cn1ccn2nc3c(c2c1=O)CCCCC3	none
COc1ccc(C2Cn3nnc(-c4noc(-c5ccccn5)n4)c3CO2)cc1 (centres undefined)	none
COc1ccc(-c2nc(N3CCOCC3)cc3c2CN(Cc2cnn(C)c2)C3=O)cn1	KDM5B inhibitor 40µM
O=C1CC(c2ccccc2)N(Cc2ccncc2)CCCN(C(=O)NCc2ccccc2)CCN1 (centres undefined)	none
Cc1ccc(-n2ncnc2-c2cc3c(n(-c4ccccc4)c2=O)CC(C)(C)CC3=O)cc1	none
O=C(NCCc1cnc[nH]1)C1CCCN(C2CCOCC2)C1 (centres undefined)	none
CC(C)NC(=O)C[C@@H]1C[C@H]2O[C@H](CNC(=O)NCc3ccccc3)[C@@H](O)[C@H]2O1	none
CCC(O)c1cc2n(n1)CCN(C(=O)Cc1noc3ccccc13)C2 (centres undefined)	none
CCC(=O)Nc1cnc(-c2ccc(C)cc2)nc1	none
CCCc1cc(C(=O)Nc2ccccc2C#N)cs1	none
Cc1ccccc1-n1ncc2c1NC(=O)CC21C(=O)Nc2cccc(Cl)c21 (centres undefined)	none
Cc1ccc(Nc2nc(C)c(C(=O)Nc3ccccc3)s2)cc1	none
Cc1cccc(C(=O)NC2CCN(c3cc(-c4cccs4)[nH]n3)C2)c1 (centres undefined)	KDM5B inhibitor 11µM
O=C(O)c1cccnc1SCC(F)(F)F	none
CC(C)NC(=O)Cn1ccn2nc3c(c2c1=O)CCCC3	none
COc1ncc(-c2nccc3c(=O)cc(N4CCN(C)CC4)oc23)cn1	KDM5B inhibitor 35µM
Cc1nc(CNC(=O)c2ccc3oc(-c4cccc(F)c4)nc3c2)cs1	KDM5B inhibitor 20µM
CCCN(C)c1nccnc1OC1CCN(C(=O)c2ccccc2OC)C1 (centres undefined)	KDM5B inhibitor 28µM
CCc1cc(=O)n(Cc2ccccc2)c(N2CCOCC2)n1	none
C=CC[C@H]1CC(C)=C[C@H](CC=C)N1Cc1ccc(CN(C)S(C)(=O)=O)o1	KDM5B inhibitor 14.1µM
C=CCNC(=S)NNC(=O)c1ccc(C)cc1	none
CC(NCCC(N)=O)c1cccc(Cl)c1 (centres undefined)	none
Nn1c(SC(C(=O)N2CCCCC2)c2ccccc2)nnc1-c1ccccc1F (centres undefined)	none
O=c1c2ccsc2ncn1Cc1coc(-c2ccccc2)n1	none
CCCOc1ccc(C(=O)Nc2cccc(NC(=O)c3cccc(Cl)c3)c2)cc1	none
C=C(Cl)CN1CCC(CC(N)=O)CC1	none
CCNC(=O)c1ccc(OC2CCN(C(=O)c3ccnn3C)C2)nc1 (centres undefined)	none
O=C1c2cnc(-c3ccsc3)nc2OCCN1c1ccccc1	none
Nc1cccc(CO)c1	none
Fc1ccc2nc(C3CCN(Cc4nc(COc5ccccc5)no4)CC3)[nH]c2c1	none
